The values below come from the supplement of paper PMC4022240.

± gives the standard deviation.

What all share (assay): peptide microarray binding signal (635 nm), min-max normalized on array (fraction of array maximum); higher = stronger binding
The target in experiment [1] is T1, HaloTag-ATRX ADD domain (163-292).
T1 chain: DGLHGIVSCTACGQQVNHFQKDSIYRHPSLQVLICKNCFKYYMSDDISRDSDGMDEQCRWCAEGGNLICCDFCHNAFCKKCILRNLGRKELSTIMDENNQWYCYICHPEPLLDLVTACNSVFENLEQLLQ
The method, boiled down: (§1)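 Arrays carried histone 13-mer peptide–cellulose conjugates printed in triplicate on nitrocellulose alongside a Cy3 tracer. After overnight blocking at 4°C, they were incubated for 1 h at 4°C with biotin-labelled HaloTag reader fusions (10 nM to 1 μM) plus streptavidin-Alexa Fluor 647, or with rabbit histone antibodies (1:10,000 to 1:2,000) plus anti-rabbit Alexa 647. Scanning on an Axon GenePix 4000B used 635 nm for signal and 532 nm for misprints. The binding signal reported is each triplicate's mean spot intensity after per-library min-max scaling.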

Experiment [2] addresses HaloTag-ING2 PHD (mouse Ing2 200-280). The essentials:
as §1

Experiment [3] addresses anti-H3K4me3 antibody ab8580. The method, boiled down:
as §1

The target of experiment [4] is anti-H3K9me3 antibody ab8898. The method, boiled down: as §1
The mark [5] stands for this setting: peptide region: H4 8-19, peptide modifications: H4K12ac H4K16ac, binder concentration: 1:2,000 dilution.
[6] abbreviates: peptide region: H4 8-19, peptide modifications: H4K12ac H4K16ac, binder concentration: 1:10,000 dilution.
[7] abbreviates: peptide region: H4 16-28, peptide modifications: H4K20me1, binder concentration: 1:2,000 dilution.
Setting [8] is: peptide region: H4 16-28, peptide modifications: H4R19cit H4K20me1, binder concentration: 1:2,000 dilution.
Where [9] appears, read: peptide region: H4 16-28, peptide modifications: H4R19cit H4K20me1, binder concentration: 1:10,000 dilution.
[10] abbreviates: peptide region: H4 8-19, peptide modifications: H4K8ac, binder concentration: 1:2,000 dilution.
The mark [11] stands for this setting: peptide region: H4 8-19, peptide modifications: H4K8ac, binder concentration: 1:10,000 dilution.
[12] abbreviates: peptide region: H4 16-28, binder concentration: 1:2,000 dilution.
The mark [13] stands for this setting: peptide region: H4 16-28, peptide modifications: H4R19cit H4K20me2, binder concentration: 1:2,000 dilution.
The mark [14] stands for this setting: peptide region: H4 16-28, peptide modifications: H4R19cit H4K20me2, binder concentration: 1:10,000 dilution.
The mark [15] stands for this setting: peptide region: H4 16-28, peptide modifications: H4R19cit H4K20me3, binder concentration: 1:2,000 dilution.
[16] abbreviates: peptide region: H4 16-28, peptide modifications: H4R19cit H4K20me3, binder concentration: 1:10,000 dilution.
The mark [17] stands for this setting: peptide region: H4 8-19, peptide modifications: H4R17me2a, binder concentration: 1:2,000 dilution.
[18] abbreviates: peptide region: H4 8-19, peptide modifications: H4R17me2a, binder concentration: 1:10,000 dilution.
The mark [19] stands for this setting: peptide region: H4 16-28, peptide modifications: H4R19me1, binder concentration: 1:2,000 dilution.
The mark [20] stands for this setting: peptide region: H4 8-19, peptide modifications: H4K12ac, binder concentration: 1:2,000 dilution.
[21] abbreviates: peptide region: H4 8-19, peptide modifications: H4K12ac, binder concentration: 1:10,000 dilution.
Setting [22] is: peptide region: H4 8-19, peptide modifications: H4K16ac H4R17me2a, binder concentration: 1:2,000 dilution.

On to KGLGKGGAKRHRK [H4 8-19 K G L G Kac G G A Kac R H R K], for which the “peptide microarray binding signal” value in experiment [1] (peptide region: H4 8-19, peptide modifications: H4K12ac H4K16ac, binder concentration: 50 nM) is 0.000188 ± 6.2e-06; in experiment [1] (peptide region: H4 8-19, peptide modifications: H4K12ac H4K16ac, binder concentration: 500 nM), 0.000333 ± 1.3e-05; in experiment [2] (peptide region: H4 8-19, peptide modifications: H4K12ac H4K16ac, binder concentration: 10 nM), 0.00215 ± 0.00035; in experiment [2] (peptide region: H4 8-19, peptide modifications: H4K12ac H4K16ac, binder concentration: 100 nM), 0.000142 ± 1.7e-06; in experiment [3] (setting [5]), 0; in experiment [3] (setting [6]), 5.71e-05. In addition, the “peptide microarray binding signal” value in experiment [4] (setting [5]) and in experiment [4] (setting [6]) was 0 each time.

KRHRKVLRDNIQG [H4 16-28 K R H R Kme V L R D N I Q G]: the “peptide microarray binding signal” value in experiment [1] (peptide region: H4 16-28, peptide modifications: H4K20me1, binder concentration: 500 nM) is 0.000143; in experiment [2] (peptide region: H4 16-28, peptide modifications: H4K20me1, binder concentration: 100 nM) it was 0.000283; in experiment [3] (setting [7]), 7.55e-05 ± 8.5e-07; in experiment [4] (setting [7]), 4.53e-05.

For the molecule KRHRKVLRDNIQG [H4 16-28 K R H Rcit Kme V L R D N I Q G], the “peptide microarray binding signal” value in experiment [1] (peptide region: H4 16-28, peptide modifications: H4R19cit H4K20me1, binder concentration: 50 nM) amounted to 0.00693 ± 7.8e-05; in experiment [1] (peptide region: H4 16-28, peptide modifications: H4R19cit H4K20me1, binder concentration: 500 nM), 0.00933 ± 0.00036; in experiment [2] (peptide region: H4 16-28, peptide modifications: H4R19cit H4K20me1, binder concentration: 10 nM) it was 0.0107 ± 0.00018; in experiment [2] (peptide region: H4 16-28, peptide modifications: H4R19cit H4K20me1, binder concentration: 100 nM) it was 0.0139 ± 0.00037; in experiment [3] (setting [8]), 0.00145 ± 4.8e-05; in experiment [3] (setting [9]), 0.002853 ± 2.4e-05. The “peptide microarray binding signal” value in experiment [4] (setting [8]) amounted to 0.000785 ± 4.4e-05; in experiment [4] (setting [9]) it was 0.002479 ± 2.2e-05.

In the case of KGLGKGGAKRHRK [H4 8-19 Kac G L G K G G A K R H R K], the “peptide microarray binding signal” value in experiment [1] (peptide region: H4 8-19, peptide modifications: H4K8ac, binder concentration: 50 nM) is 0.00652 ± 0.00063; in experiment [1] (peptide region: H4 8-19, peptide modifications: H4K8ac, binder concentration: 500 nM), 0.0191 ± 0.0048; in experiment [2] (peptide region: H4 8-19, peptide modifications: H4K8ac, binder concentration: 10 nM), 0.004 ± 0.00025; in experiment [2] (peptide region: H4 8-19, peptide modifications: H4K8ac, binder concentration: 100 nM), 0.0126 ± 0.0039; in experiment [3] (setting [10]) it was 0.000849 ± 0.00016; in experiment [3] (setting [11]), 0.001712 ± 1.6e-05. Further, the “peptide microarray binding signal” value stood at 0.000876 ± 7e-05 in experiment [4] (setting [10]) and 0.00121 ± 2.4e-05 in experiment [4] (setting [11]).

As to KRHRKVLRDNIQG [H4 16-28 K R H R K V L R D N I Q G], the “peptide microarray binding signal” value in experiment [1] (peptide region: H4 16-28, binder concentration: 500 nM) turned out to be 0.000238 ± 2.5e-06; in experiment [2] (peptide region: H4 16-28, binder concentration: 100 nM), 0.000354 ± 4.1e-06; in experiment [3] (setting [12]), 0.000132 ± 1.5e-06; in experiment [4] (setting [12]) it was 6.04e-05 ± 2.7e-06.

Turning to KRHRKVLRDNIQG [H4 16-28 K R H Rcit Kme2 V L R D N I Q G], the “peptide microarray binding signal” value in experiment [1] (peptide region: H4 16-28, peptide modifications: H4R19cit H4K20me2, binder concentration: 50 nM) was determined as 0.00351 ± 7.6e-05; in experiment [1] (peptide region: H4 16-28, peptide modifications: H4R19cit H4K20me2, binder concentration: 500 nM), 0.007572 ± 7.1e-05; in experiment [2] (peptide region: H4 16-28, peptide modifications: H4R19cit H4K20me2, binder concentration: 10 nM), 0.00812 ± 0.00016; in experiment [2] (peptide region: H4 16-28, peptide modifications: H4R19cit H4K20me2, binder concentration: 100 nM) it was 0.0181 ± 0.00075; in experiment [3] (setting [13]), 0.0008306 ± 7.4e-06; in experiment [3] (setting [14]) it was 0.0016. Further, the figures for the “peptide microarray binding signal” value in experiment [4] (setting [13]) and in experiment [4] (setting [14]) were 0.000483 ± 9.2e-06 and 0.001211 ± 1.2e-05, respectively.

KRHRKVLRDNIQG [H4 16-28 K R H Rcit Kme3 V L R D N I Q G]: the “peptide microarray binding signal” value in experiment [1] (peptide region: H4 16-28, peptide modifications: H4R19cit H4K20me3, binder concentration: 50 nM) was 0.0068 ± 9.7e-05; in experiment [1] (peptide region: H4 16-28, peptide modifications: H4R19cit H4K20me3, binder concentration: 500 nM) it was 0.00848 ± 0.0011; in experiment [2] (peptide region: H4 16-28, peptide modifications: H4R19cit H4K20me3, binder concentration: 10 nM), 0.0124 ± 0.00084; in experiment [2] (peptide region: H4 16-28, peptide modifications: H4R19cit H4K20me3, binder concentration: 100 nM), 0.018 ± 0.0027; in experiment [3] (setting [15]) it was 0.00832 ± 0.0026; in experiment [3] (setting [16]) it was 0.00514 ± 0.0003. Also, the “peptide microarray binding signal” value in experiment [4] (setting [15]) came out at 0.0039 ± 0.0016; in experiment [4] (setting [16]) it was 0.00369 ± 0.00012.

Take KGLGKGGAKRHRK [H4 8-19 K G L G K G G A K Rme2a H R K]: the “peptide microarray binding signal” value in experiment [1] (peptide region: H4 8-19, peptide modifications: H4R17me2a, binder concentration: 50 nM) amounted to 0.00395 ± 0.00035; in experiment [1] (peptide region: H4 8-19, peptide modifications: H4R17me2a, binder concentration: 500 nM), 0.00957 ± 0.00096; in experiment [2] (peptide region: H4 8-19, peptide modifications: H4R17me2a, binder concentration: 10 nM) it was 0.00358 ± 3.8e-05; in experiment [2] (peptide region: H4 8-19, peptide modifications: H4R17me2a, binder concentration: 100 nM) it was 0.0085 ± 0.00064; in experiment [3] (setting [17]) it was 0.00051 ± 1.5e-05; in experiment [3] (setting [18]), 0.000913 ± 1.6e-05. The “peptide microarray binding signal” value in experiment [4] (setting [17]) was determined as 0.000483 ± 1.7e-05; in experiment [4] (setting [18]), 0.00208 ± 0.00045.

In the case of KRHRKVLRDNIQG [H4 16-28 K R H Rme K V L R D N I Q G], the “peptide microarray binding signal” value in experiment [1] (peptide region: H4 16-28, peptide modifications: H4R19me1, binder concentration: 500 nM) was 9.52e-05 ± 1e-06; in experiment [2] (peptide region: H4 16-28, peptide modifications: H4R19me1, binder concentration: 100 nM) it was 0.000425 ± 4.9e-06; in experiment [3] (setting [19]) it was 0.000113 ± 2.2e-06; in experiment [4] (setting [19]), 1.51e-05 ± 1.7e-07.

With KGLGKGGAKRHRK [H4 8-19 K G L G Kac G G A K R H R K], the “peptide microarray binding signal” value turned out to be 0.00743 ± 0.00047 in experiment [1] (peptide region: H4 8-19, peptide modifications: H4K12ac, binder concentration: 50 nM); 0.0289 ± 0.0017 in experiment [1] (peptide region: H4 8-19, peptide modifications: H4K12ac, binder concentration: 500 nM); 0.00352 ± 0.00036 in experiment [2] (peptide region: H4 8-19, peptide modifications: H4K12ac, binder concentration: 10 nM); 0.0073 ± 0.00023 in experiment [2] (peptide region: H4 8-19, peptide modifications: H4K12ac, binder concentration: 100 nM); 0.000189 ± 2e-06 in experiment [3] (setting [20]); 0.00302 ± 6.8e-05 in experiment [3] (setting [21]). Also, the “peptide microarray binding signal” value in experiment [4] (setting [20]) turned out to be 0.0031 ± 4e-05; in experiment [4] (setting [21]), 0.00283 ± 0.00018.

In the case of KGLGKGGAKRHRK [H4 8-19 K G L G K G G A Kac Rme2a H R K], the “peptide microarray binding signal” value in experiment [1] (peptide region: H4 8-19, peptide modifications: H4K16ac H4R17me2a, binder concentration: 500 nM) came to 0; in experiment [2] (peptide region: H4 8-19, peptide modifications: H4K16ac H4R17me2a, binder concentration: 100 nM) it was 0.000283; in experiment [3] (setting [22]) it was 1.89e-05 ± 2.2e-07; in experiment [4] (setting [22]), 1.51e-05 ± 1.7e-07.
